PubChem BioAssay (EPA / NIEHS)
Inconclusive results are not listed. Some structures have more than one record in an assay (separate samples or runs), and their calls can disagree. Calls of active or inactive are those of the source. The calls were made as follows, unless noted: active = hit-call score of the fitted dose curve at least 0.9, where 1 is the maximum; inactive = score below 0.9.

Legend:
[1] = read-out: Monokine induced gamma interferon (MIG), CXCL9 (gene 4283); assay: BSK_3C_MIG: BioMAP Diversity Plus: 3C Assay for Monokine induced gamma interferon (MIG) Biomarker Activity (AID 2283021); settings: primary human endothelial cells (HUVEC); actives raise or lower the signal
Summary of the method: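 ELISA measurement of MIG in human umbilical vein endothelial cells 24 h after treatment. Cytotoxicity tracked by SRB staining in parallel cultures; gain or loss of signal fitted relative to DMSO.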

[2] = BSK_3C_SRB: Viability Assessment in the BioMAP Diversity Plus: 3C Assay (AID 2283023); settings: primary human endothelial cells (HUVEC);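 also: fitted both ways against DMSO so a hit may be signal rise or drop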
Summary of the method: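 Cells were dosed with chemical, cultured 24 h, fixed with 10% TCA, stained with 0.1% SRB and read at 560 nm. Human umbilical vein endothelium was used; DMSO served as negative control and baseline.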

[3] = read-out: Matrix Metallopeptidase 1 (MMP1), MMP1 (gene 4312); assay: BSK_BE3C_MMP1: BioMAP Diversity Plus: BE3C Assay for Matrix Metallopeptidase 1 (MMP1) Biomarker Activity (AID 2283024); settings: primary human bronchial epithelial cells; actives raise or lower the signal
Summary of the method: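 ELISA measurement of MMP-1 after 24 h compound exposure of primary human bronchial epithelial cells. Changes in either direction fitted relative to DMSO; parallel SRB staining checked overt cytotoxicity.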

[4] = BSK_3C_Vis: BioMAP Diversity Plus: 3C Assay for Morphology Visualization (AID 2283025); settings: primary human endothelial cells (HUVEC);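 also: fitted both ways so gain or loss versus DMSO counts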;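 as to AC50: light microscopy image of cell morphology used as background control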
Summary of the method: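 Light-microscopy visualization of HUVEC cultures at 24 h post-treatment, with DMSO as baseline for bidirectional fitting.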

[5] = read-out: Pselectin, SELP (gene 6403); assay: BSK_4H_Pselectin: BioMAP Diversity Plus: 4H Assay for Pselectin Biomarker Activity (AID 2283026); settings: primary human endothelial cells (HUVEC); actives raise or lower the signal
Summary of the method: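 ELISA of surface P-selectin on HUVEC, 24 h after dosing, with parallel SRB staining (0.1% after 10% TCA fixation, 560 nm) for overt cytotoxicity. Activity fitted in both directions relative to DMSO.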

[6] = BSK_4H_SRB: Viability Assessment in the BioMAP Diversity Plus: 4H Assay (AID 2283027); settings: primary human endothelial cells (HUVEC);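 also: cells exposed to compound for 24 h before staining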;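 as to AC50: curves fitted both ways versus DMSO so AC50 may be loss or gain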
Summary of the method: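 Cytotoxicity readout: sulforhodamine B (0.1%) staining of total protein after 10% TCA fixation, measured at 560 nm in human umbilical vein endothelium at 24 h. DMSO set the baseline; fitting was bidirectional.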

[7] = BSK_BE3C_SRB: Viability Assessment in the BioMAP Diversity Plus: BE3C Assay (AID 2283028); settings: primary human bronchial epithelial cells;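 as to AC50: fitted both ways so AC50 may mark signal gain or loss versus DMSO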
Summary of the method: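 Overt cytotoxicity was assessed as total protein in confluent human primary bronchial epithelial cultures 24 h after chemical addition, using 0.1% sulforhodamine B staining read at 560 nm.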

[8] = read-out: Thrombomodulin, THBD (gene 7056); assay: BSK_3C_Thrombomodulin: BioMAP Diversity Plus: 3C Assay for Thrombomodulin Biomarker Activity (AID 2283029); settings: primary human endothelial cells (HUVEC); actives raise or lower the signal
Summary of the method: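 ELISA measurement of thrombomodulin on HUVEC surface 24 h after chemical dosing; activity fitted in both directions relative to DMSO vehicle.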

[9] = read-out: Urokinase-type plasminogen activator receptor (uPAR), PLAUR (gene 5329); assay: BSK_4H_uPAR: BioMAP Diversity Plus: 4H Assay for Urokinase-type plasminogen activator receptor (uPAR) Biomarker Activity (AID 2283030); settings: primary human endothelial cells (HUVEC); actives raise or lower the signal
Summary of the method: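 Chemicals are dosed onto human vascular endothelial primary cells (umbilical vein). After 24 h, uPAR is read by ELISA. Gain or loss of signal is fitted relative to DMSO.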

[10] = read-out: Vascular cell adhesion molecule 1 (VCAM1), VCAM1 (gene 7412); assay: BSK_4H_VCAM1: BioMAP Diversity Plus: 4H Assay for Vascular cell adhesion molecule 1 (VCAM1) Biomarker Activity (AID 2283033); settings: primary human endothelial cells (HUVEC); actives raise or lower the signal;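 as to outcome: cell-surface VCAM-1 protein measured by ELISA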
Summary of the method: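 VCAM-1 ELISA read 24 h after chemical dosing of HUVEC in the BioMAP 4H system, with gain or loss of signal fitted relative to DMSO. Parallel SRB staining (560 nm) checked overt cytotoxicity.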

[11] = read-out: Interferon-gamma inducible Protein 10 (IP10), CXCL10 (gene 3627); assay: BSK_BE3C_IP10: BioMAP Diversity Plus: BE3C Assay for Interferon-gamma inducible Protein 10 (IP10) Biomarker Activity (AID 2283034); settings: primary human bronchial epithelial cells; actives raise or lower the signal
Summary of the method: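 IP-10 quantified by ELISA in human primary bronchial epithelial cell cultures at 24 hours post-dosing. Gain or loss of signal fitted relative to DMSO; parallel SRB staining assessed overt cytotoxicity.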

[12] = read-out: Monokine induced gamma interferon (MIG), CXCL9 (gene 4283); assay: BSK_BE3C_MIG: BioMAP Diversity Plus: BE3C Assay for Monokine induced gamma interferon (MIG) Biomarker Activity (AID 2283035); settings: primary human bronchial epithelial cells; actives raise or lower the signal
Summary of the method: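 hu bronchial epithelial 1° cells, 24 h cpd; MIG by ELISA; bidirectional fit, DMSO = baseline.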

[13] = read-out: Transforming growth factor beta 1 (TGFb1), TGFB1 (gene 7040); assay: BSK_BE3C_TGFb1: BioMAP Diversity Plus: BE3C Assay for Transforming growth factor beta 1 (TGFb1) Biomarker Activity (AID 2283036;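 as to outcome: TGF-b1 protein level measured by ELISA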); settings: primary human bronchial epithelial cells; actives raise or lower the signal
Summary of the method: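 ELISA readout of TGF-b1 from human lung bronchial epithelial primary cells, taken 24 h post-treatment. Gain or loss of signal fitted relative to DMSO baseline, with parallel SRB staining for overt cytotoxicity.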

[14] = read-out: Plasminogen activator inhibitor-1 (PAI1), SERPINE1 (gene 5054); assay: BSK_BE3C_PAI1: BioMAP Diversity Plus: BE3C Assay for Plasminogen activator inhibitor-1 (PAI1) Biomarker Activity (AID 2283037); settings: primary human bronchial epithelial cells; actives raise or lower the signal
Summary of the method: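 PAI-1 was measured by ELISA in human primary bronchial epithelial cultures 24 h after chemical dosing, with cytotoxicity checked by SRB total-protein staining in parallel cultures. Activity was fitted in both directions relative to DMSO.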

[15] = read-out: urokinase plasminogen activator (uPA), PLAU (gene 5328); assay: BSK_BE3C_uPA: BioMAP Diversity Plus: BE3C Assay for urokinase plasminogen activator (uPA) Biomarker Activity (AID 2283038); settings: primary human bronchial epithelial cells; actives raise or lower the signal;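 as to outcome: uPA protein level quantified by ELISA in cell cultures; uPA read one day after compound addition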
Summary of the method: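 Measured by ELISA: uPA from human primary bronchial epithelial cells 24 h after chemical treatment. Values derive from bidirectional curve fitting with DMSO serving as negative control. Total protein by SRB staining in parallel wells flagged overt cytotoxicity.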

[16] = read-out: Urokinase-type plasminogen activator receptor (uPAR), PLAUR (gene 5329); assay: BSK_BE3C_uPAR: BioMAP Diversity Plus: BE3C Assay for Urokinase-type plasminogen activator receptor (uPAR) Biomarker Activity (AID 2283039); settings: primary human bronchial epithelial cells; actives raise or lower the signal;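 as to outcome: cells exposed to compound for one day before measurement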
Summary of the method: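 uPAR levels were measured by ELISA after 24 h compound treatment of primary human bronchial epithelial cells, fitted in both directions relative to DMSO. Parallel SRB staining served as the cytotoxicity read-out.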

[17] = read-out: Interleukin-6 (IL6), IL6 (gene 3569); assay: BSK_CASM3C_IL6: BioMAP Diversity Plus: CASM3C Assay for Interleukin-6 (IL6) Biomarker Activity for (AID 2283040); settings: primary human coronary artery smooth muscle cells; actives raise or lower the signal
[18] = read-out: Tissue plasminogen activator (tPA), PLAT (gene 5327); assay: BSK_BE3C_tPA: BioMAP Diversity Plus: BE3C Assay for Tissue plasminogen activator (tPA) Biomarker Activity (AID 2283041); settings: primary human bronchial epithelial cells; actives raise or lower the signal;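 as to outcome: tPA level quantified by ELISA one day after compound addition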
Summary of the method: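 tPA measured by ELISA 24 h after dosing human primary bronchial epithelial cells (BE3C system). Changes in either direction were fitted against DMSO. Parallel cultures were stained with SRB to flag overt cytotoxicity.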

[19] = read-out: Interleukin-8 (IL8), CXCL8 (gene 3576); assay: BSK_CASM3C_IL8: BioMAP Diversity Plus: CASM3C Assay for Interleukin-8 (IL8) Biomarker Activity (AID 2283042); settings: primary human coronary artery smooth muscle cells; actives raise or lower the signal;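 also: IL-8 protein level quantified by ELISA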
[20] = biological target: human Vitamin D Receptor (VDR), VDR (gene 7421) (UniProt P11473); assay: ATG_VDR_TRANS: Attagene TRANS-FACTORIAL HepG2 Assay for human Vitamin D Receptor (VDR) (AID 2283022; active = hit-call score of the fitted dose curve at least 0.9, where 1 is the maximum)
Summary of the method: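 Fluorescence of labelled reporter cDNA fragments, resolved by capillary electrophoresis, gives mRNA induction after 24 h treatment of HepG2 cells carrying transfected Gal4-fusion reporter units. Activity is fitted in the positive direction with DMSO as baseline.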

human Vitamin D Receptor (VDR), VDR (gene 7421), sequence (P11473 whole entry, looked up, the tested form may be a part): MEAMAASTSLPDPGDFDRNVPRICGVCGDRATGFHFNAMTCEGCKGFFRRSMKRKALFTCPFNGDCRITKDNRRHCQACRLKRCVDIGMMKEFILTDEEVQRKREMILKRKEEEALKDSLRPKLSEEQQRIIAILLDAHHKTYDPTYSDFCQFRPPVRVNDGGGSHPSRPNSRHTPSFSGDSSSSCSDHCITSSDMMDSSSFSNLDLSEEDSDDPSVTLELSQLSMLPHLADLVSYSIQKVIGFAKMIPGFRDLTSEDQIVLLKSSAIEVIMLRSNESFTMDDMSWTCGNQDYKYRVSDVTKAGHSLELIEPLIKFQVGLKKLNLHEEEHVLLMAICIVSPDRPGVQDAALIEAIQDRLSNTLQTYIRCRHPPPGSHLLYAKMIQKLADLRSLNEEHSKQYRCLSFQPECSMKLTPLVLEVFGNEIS

For `c1ccc2c(c1)ccc1cc3c(ccc4ccccc43)cc12`, the outcome [1] was “inactive”, the outcome [2] was “inactive” and the AC50 [3] was 0.015 µM (active). For the same compound, the AC50 [4] was 35.7 µM (active), the outcome [4] was “inactive” and the outcome [5] was “inactive”. For the same compound, the outcome [6] was “inactive”, the outcome [7] was “inactive” and the outcome [8] was “inactive”. The AC50 [9] was 0.267 µM (active), the outcome [9] was “inactive” and the outcome [10] was “inactive”. For the same compound, the outcome [11] was “inactive”, the outcome [12] was “inactive” and the outcome [13] was “inactive”. For the same compound, the outcome [14] was “inactive”, the outcome [15] was “inactive” and the outcome [16] was “inactive”. The outcome [17] was “inactive”, the outcome [18] was “inactive” and the outcome [19] was “inactive”.

With `CCCCC(CC)COCC1CO1` (stereo unspecified) the outcome [1] was “inactive”, the outcome [2] was “inactive” and the outcome [3] was “inactive”. The outcome [5] was “inactive”, the outcome [6] was “inactive” and the outcome [7] was “inactive”. The outcome [8] was “inactive”, the outcome [9] was “inactive” and the outcome [10] was “inactive”. For the same compound, the outcome [11] was “inactive”, the outcome [12] was “inactive” and the outcome [14] was “inactive”. For the same compound, the outcome [15] was “inactive”, the outcome [16] was “inactive” and the outcome [17] was “inactive”. For the same compound, the outcome [18] was “inactive” and the outcome [19] was “inactive”.

With `CO[Si](OC)(OC)c1ccccc1` the outcome [1] was “inactive”, the outcome [20] was “inactive” and the outcome [2] was “inactive”. The outcome [3] was “inactive”, the outcome [5] was “inactive” and the outcome [6] was “inactive”. For the same compound, the outcome [7] was “inactive”, the outcome [8] was “inactive” and the outcome [9] was “inactive”. For the same compound, the outcome [10] was “inactive”, the outcome [11] was “inactive” and the outcome [12] was “inactive”. For the same compound, the outcome [14] was “inactive”, the outcome [15] was “inactive” and the outcome [16] was “inactive”. For the same compound, the outcome [17] was “inactive”, the outcome [18] was “inactive” and the outcome [19] was “inactive”.

In the case of `C=CCOc1c(Br)cc(Br)cc1Br`, the outcome [1] is reported as “inactive”, the outcome [20] is reported as “inactive” and the AC50 [2] is reported as 29.3 µM (active). For the same compound, the AC50 [3] was 3.97 µM (active), the AC50 [4] was 14.1 µM (active) and the AC50 [5] was 20 µM (active). For the same compound, the outcome [6] was “inactive”, the AC50 [7] was 31.4 µM (active) and the AC50 [8] was 3.97 µM (active). The AC50 [9] was 31 µM (active), the AC50 [10] was 31.5 µM (active) and the AC50 [11] was 30.9 µM (active). For the same compound, the outcome [12] was “inactive”, the AC50 [13] was 6.57 µM (active) and the AC50 [14] was 20 µM (active). The AC50 [15] was 20 µM (active), the AC50 [16] was 25.2 µM (active) and the AC50 [17] was 27.5 µM (active). For the same compound, the AC50 [18] was 8.88 µM (active) and the AC50 [19] was 27.1 µM (active).

In the case of `c1ccc(-c2ccccn2)nc1`, the outcome [1] is reported as “inactive”, the outcome [20] is reported as “inactive” and the outcome [2] is reported as “inactive”. The outcome [3] was “inactive”, the outcome [4] was “inactive” and the outcome [5] was “inactive”. For the same compound, the outcome [6] was “inactive”, the outcome [7] was “inactive” and the outcome [8] was “inactive”. For the same compound, the outcome [9] was “inactive”, the outcome [10] was “inactive” and the outcome [11] was “inactive”. The outcome [12] was “inactive”, the outcome [13] was “inactive” and the outcome [14] was “inactive”. For the same compound, the outcome [15] was “inactive”, the outcome [16] was “inactive” and the outcome [17] was “inactive”. The outcome [18] was “inactive” and the outcome [19] was “inactive”.

With `S=C(NC1CCCCC1)NC1CCCCC1` the outcome [1] was “inactive”, the outcome [20] was “inactive” and the outcome [2] was “inactive”. The outcome [3] was “inactive”, the outcome [4] was “inactive” and the outcome [5] was “inactive”. For the same compound, the outcome [6] was “inactive”, the outcome [7] was “inactive” and the outcome [8] was “inactive”. The outcome [9] was “inactive”, the outcome [10] was “inactive” and the outcome [11] was “inactive”. For the same compound, the outcome [12] was “inactive”, the outcome [13] was “inactive” and the outcome [14] was “inactive”. For the same compound, the outcome [15] was “inactive”, the outcome [16] was “inactive” and the outcome [17] was “inactive”. The outcome [18] was “inactive” and the outcome [19] was “inactive”.

For `CCCCC(CC)COC(=O)c1ccccc1O` (stereo unspecified), the outcome [1] was “inactive”, the outcome [20] was “inactive” and the AC50 [2] was 15.7 µM (active). For the same compound, the outcome [3] was “inactive”, the AC50 [4] was 19.9 µM (active) and the AC50 [5] was 16.2 µM (active). The AC50 [6] was 18.2 µM (active), the outcome [7] was “inactive” and the outcome [8] was “inactive”. For the same compound, the outcome [9] was “inactive”, the AC50 [10] was 14.9 µM (active) and the outcome [11] was “inactive”. The outcome [12] was “inactive”, the outcome [13] was “inactive” and the outcome [14] was “inactive”. For the same compound, the outcome [15] was “inactive”, the outcome [16] was “inactive” and the outcome [17] was “inactive”. The outcome [18] was “inactive” and the outcome [19] was “inactive”.
